High-throughput results from PubChem.
The full list was thinned out, with hits kept by preference.
Methyltransferases = Primary Screen for Target Class Profiling of Small Molecule Inhibitors of Methyltransferases | calls only at 40 µM | 25,000 tested, 3.9% active | AID 1745853, 2022 | purified enzyme, MTase-Glo SAH luminescence; active compounds read low; call rule not given here
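Each enzyme was assayed with SAM and its substrate. SAH formation detected by MTase-Glo luminescence; single-point 40 uM screen[…].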
Each line names hits and unclear results; the compound was inactive in the other large screens; ! = not active in a repeat.

COC(=O)C(Cc1c[nH]c2ccccc12)NC(=O)c1ccc(Br)cc1 (configuration not stated)	none
COc1ccc(CN2C(=O)c3cc(-c4ccco4)nn3CC2(C)C(=O)NC2CCCCCC2)cc1 (configuration not stated)	none
COC(=O)c1ncn2c1C(=O)N(Cc1cccc(OC)c1)C(C)(C(=O)NCc1ccccc1)C2 (configuration not stated)	none
CN1C[C@H]2CN(C(=O)c3ccc(C(F)(F)F)cc3)CCN2C1=O	none
CCN1C(=O)c2cc(C(=O)NCc3ccc(C)cc3)nn2CC1(C)C(=O)NC1CCCC1 (configuration not stated)	none
COc1cc2nc(N3CCN(C)CC3)nc(NC3CCN(Cc4ccccc4)CC3)c2cc1OC	Methyltransferases active!
Cc1nc(CN(C)c2ncnc3ccc(-c4ccc5c(c4)OCO5)cc23)cs1	Methyltransferases active
CCCS(=O)(=O)N1CC(Oc2ccccc2-c2nc(C3CC3)no2)C1	none
CC(C)OCCCNC(=O)C1(C)Cn2c(cc3ccccc32)C(=O)N1Cc1ccc(F)cc1 (configuration not stated)	none
CC(C)Cn1c(=O)c2ccc(Cl)cc2n2c(SCC(=O)Nc3ccc(F)cc3)nnc12	none
O=C(CCc1nnc2n(Cc3ccc(F)cc3)c(=O)c3ccccc3n12)N1CCN(C2CCCCC2)CC1	none
C/C=C(/C)C(=O)OC1CC(C)(C)CC2C3=CCC4C5(C)CCC(O[C@@H]6O[C@H](C(=O)O)[C@@H](O)[C@H](O)[C@H]6O[C@@H]6O[C@H](CO)[C@H](O)[C@H](O[C@@H]7OC[C@H](O)[C@H](O)[C@H]7O[C@@H]7O[C@H](CO)[C@@H](O)[C@H](O)[C@H]7O)[C@H]6O)C(C)(C)C5CCC4(C)C3(C)C(O)C(O)C12CO (some centres not stated)	none
N#Cc1ccc(COC[C@H]2O[C@@H](n3c(NCc4ccc(Cl)c(Cl)c4)nc4c(N)ncnc43)[C@H](O)[C@@H]2O)cc1	Methyltransferases active
O=C(NCC(=O)N1CC[C@H](NC2CCC(O)(c3ccc(-c4ncccn4)cn3)CC2)C1)c1cccc(C(F)(F)F)c1 (some centres not stated)	none
CCOc1ccccc1CNC(=O)c1ncn2c1C(=O)N(CC)C(C)(C(=O)NC1CCCC1)C2 (configuration not stated)	none
COc1ccc(CN2C(=O)c3nc4ccccc4n3CC2(C)C(=O)NCc2ccccc2)c(OC)c1 (configuration not stated)	none
COc1ccc(-c2nnc(-c3ccc(OC)c(S(=O)(=O)N4CCOCC4)c3)o2)cc1OC	none
CCOC(=O)c1cc2n(n1)CC(C)(C(=O)NCCC(C)C)N(c1cccc(Cl)c1C)C2=O (configuration not stated)	none
O=C(Nc1cc2cc[nH]c2cn1)c1ccccc1	Methyltransferases active
CN1CCN(CCCN2C(=O)c3cc4occc4n3CC2(C)C(=O)NC2CCCCCCC2)CC1 (configuration not stated)	none
O=C(CCc1ccccc1)c1c(O)c([C@@H]2O[C@H](CO)[C@@H](O)[C@H](O)[C@H]2O)c(O)c([C@@H]2O[C@H](CO)[C@@H](O)[C@H](O)[C@H]2O)c1O	Methyltransferases active
O=C1NC(Cc2ccc(O)cc2)C(=O)N2CCCC12 (configuration not stated)	none
CN(C)CCN1C(=O)c2cc3sccc3n2CC1(C)C(=O)NC1CCCCCCC1 (configuration not stated)	none
CC1CCN(CCCNC(=O)CCc2nnc3n(Cc4ccc(F)cc4)c(=O)c4ccccc4n23)CC1	Methyltransferases active
CCOc1ccc(N2C(=O)c3c(C(=O)OC)ncn3CC2(C)C(=O)NC2CCCC2)cc1 (configuration not stated)	none
Cc1ccc(CCNC(=O)CCc2nnc3n(CCc4ccccc4)c(=O)c4ccccc4n23)cc1	none
CCCC(=O)C1(c2ccccc2)CCN(C(=O)[C@@H](Cc2ccc(OC)cc2)NC(=O)[C@@H](N)Cc2cncn2C)CC1	none
Cc1ccc([S+](=O)([O-])N2CC3(Cc4ccccc4N([S+](C)(=O)[O-])C3)C2)cc1	none
Cc1ccc(CCN2CCCCC23Cc2ccccc2CN([S+](C)(=O)[O-])C3)cc1 (configuration not stated)	none
C=Cc1ccc(Cn2nc3n(CCC)c(=O)c4ccccc4n3c2=O)cc1	none
CC(C)CNC(=O)c1ccc2c(=O)n(CC(C)C)c3nn(CC(=O)NC(C)(C)C)c(=O)n3c2c1	none
CCOc1cccc(NC(=O)c2ccc(N3CCCC3)c(C(F)(F)F)c2)c1	none
Cc1ccccc1CCNC(=O)Cn1ccc2cc(S(=O)(=O)N3CCC(C)CC3)ccc21	none
c1ccc(OCCNc2nc(-c3cccnc3)nc3c2CCNCC3)cc1	none
COc1cccc(CN2C(=O)c3cc4ccc(OC)cc4n3CC2(C)C(=O)NCC2CCCO2)c1 (configuration not stated)	none
NC(=O)c1cccc2cn(-c3ccc(C4CCCNC4)cc3)nc12 (configuration not stated)	Methyltransferases active
COc1ccccc1NC(=O)N1CCCC2(CCC(=O)N(CC3CC3)C2)C1 (configuration not stated)	none
CCN(CC)CCCC(C)Nc1c2ccc(Cl)cc2nc2ccc(OC)cc12 (configuration not stated)	Methyltransferases active!
CCOC(=O)CCC(=O)O[C@H]1[C@H](O[C@@H]2[C@@H](C)[C@H](O[C@H]3C[C@@](C)(OC)[C@@H](O)[C@H](C)O3)[C@@H](C)C(=O)O[C@H](CC)[C@@](C)(O)[C@H](O)[C@@H](C)C(=O)[C@H](C)CC2(C)O)O[C@H](C)C[C@@H]1N(C)C (some centres not stated)	none
CC1(C)C(O)CCC2(C)C1C(O)C=C1COC(=O)C12O (configuration not stated)	none
CC1CCN(C(=O)CCc2nnc3n(Cc4ccc(Cl)cc4)c(=O)c4ccccc4n23)CC1	none
COc1cc2c(Nc3ccc(Br)cc3F)ncnc2cc1OCC1CCN(C)CC1	Methyltransferases active
CC1(C)CC[C@]2(C(=O)O[C@@H]3O[C@H](CO)[C@@H](O)[C@H](O)[C@H]3O)CC[C@]3(C)C(=CCC4[C@@]5(C)C[C@@H](O)[C@H](O)[C@@](C)(CO)C5CC[C@]43C)C2[C@@H]1O (some centres not stated)	Methyltransferases active
COc1ccc(CNC(=O)Cn2ccc3cc(S(=O)(=O)N4CCC(C)CC4)ccc32)c(OC)c1	none
COc1ccc(OC2CN(CC3CC3)C2)cc1	none
O=C(/C=C/c1ccc(O)c(O)c1)OCCc1ccccc1	none
CCc1ccc(NC(=O)Cn2nc3n(CCC(C)C)c(=O)c4ccccc4n3c2=O)cc1	none
COc1ccc(CNC(=O)C2(C)Cn3cnc(C(=O)NCc4ccc(C)cc4)c3C(=O)N2C2CC2)cc1 (configuration not stated)	none
O=C(NCc1ccccc1Cl)c1ccc2c(=O)nc3c(-c4ccccc4F)n[nH]n3c2c1	none
Cc1ccc(CN2CCCOCCNC(=O)[C@@H]3CCCC[C@@H]32)o1	none
CCOc1ccccc1CN1C(=O)c2cc3sccc3n2CC1(C)C(=O)NC1CCCCC1C (configuration not stated)	none
NC(=O)c1cccc(CN2CCCC3(Cc4ccccc4N(C(=O)c4ccc(Cl)cc4)C3)C2)c1 (configuration not stated)	none
O=C(/C=C/c1ccccc1)O[C@@H]1[C@@H](CO)O[C@@](CO)(O[C@H]2O[C@H](CO)[C@@H](O)[C@H](O)[C@H]2O)[C@H]1O	none
CCCn1c(=O)c2cc(Cl)ccc2n2c(SCC(=O)NCc3cccc(OC)c3)nnc12	none
O=C(O)COCCN1CCN(C(c2ccccc2)c2ccc(Cl)cc2)CC1 (configuration not stated)	none
O=c1cc(O)cc(/C=C/c2ccc(O)c(O)c2)o1	Methyltransferases active
